Measured values from PubChem BioAssay AID1671188 (National Center for Advancing Translational Sciences (NCATS), 2021).
Several values for one entry are separate records, joined by “and”; a condition that tells them apart may be missing. Identical values can stand only once. Among all 100,000 compounds or so, about 250 (0.25%) were called active. A call without a number means that no potency is given here. Not shown: some 7% with an inconclusive outcome. This is one part of a sample in which actives are shown more often than they occur. Calls come from the whole dose curve; as a rule, active = well fitted inhibition curve with a large enough effect; inconclusive = small, poorly fitted or top-dose-only effect; inactive = flat fitted curve, though single readings scatter. The source holds several records for some structures; these can differ, active in one and inactive in another.

Biological target: Alanine aminotransferase 2 (Homo sapiens) (UniProt Q8TD30)
Test: Primary qHTS assay for inhibitors of Glutamate pyruvate transaminase 2 (GPT2); note: nearly all actives have a fitted effect of over 60% in size
Details: Recombinant GPT2, coupled pyruvate oxidase/HRP Amplex Red fluorescence; series mostly up to 57.7 µM
Experimental: Assay Provider: Zhenghe John Wang Ph.D.
Case Western Reserve University, Cleveland OH
Glutamate pyruvate transaminase 2 (GPT2) catalyzes the reversible transamination of glutamate and pyruvate to provide a-ketoglutarate and alanine. We have optimized an assay for GPT2 enzymatic activity that couples pyruvate formation to detection of fluorescence using an established pyruvate oxidase/horseradish peroxidase / Amplex Red system.
Screening conditions were 250uM a-KG, 2mM L-alanine, and 10ng/uL GPT2 in […] of solution; 10uL of Amplex reaction mix (outlined below) were added so that final concentrations of Amplex reagents in 50uL were 0.2mM ThPP, 0.2U/mL PO and HRP, and 50uM Amplex.
NOTE: The volume of GPT2 in the system depends on the activity of it. The activity is different every batch. You need to test the activity before the assay. For full plate assay with automation, plate 20uL of GPT2 buffer to pin into, then add 10uL of GPT2 dilution followed immediately by 10uL of substrate dilution. 2 Columns of the plate were devoted to GPT2 buffer ([…] PH7.5, 0.0001% Tween) + 50uM AOA (known GPT2 inhibitor) to serve as a positive control. Complete the assay as normal. Amplex-red buffer: […] PH7.5, 1 mM EDTA, 1 mM MgCl2.
1. Combine a-KG and L-alanine at desired concentrations and incubate for at least 10 minutes at 37C. Stocks of L-alanine and a-KG are diluted in distilled water. However, the stocks were diluted in GPT2 buffer for the assay.
2. Prepare GPT2 dilution at the desired concentration in GPT2 buffer.
3. Plate 40uL of GPT2 dilution with 40uL of substrate dilution and let incubate for 30 minutes at room temperature.
4. Add 20uL of Amplex reaction mix prepared as follows: 1.5uL 200U/mL Horseradish Peroxidase, 200mM Thiamine Pyrophosphate, 200U/mL Pyruvate Oxidase; 7.5uL 10mM Amplex Red; 288uL Amplex Buffer.
5. Incubate for 30 minutes at room temperature in the dark, then image using AM_Amplex_Fluorescence on plate reader nearest the window.
Potency is the fitted concentration of half-maximal effect.

Sequence of Alanine aminotransferase 2 (Homo sapiens) (Q8TD30 whole entry, looked up): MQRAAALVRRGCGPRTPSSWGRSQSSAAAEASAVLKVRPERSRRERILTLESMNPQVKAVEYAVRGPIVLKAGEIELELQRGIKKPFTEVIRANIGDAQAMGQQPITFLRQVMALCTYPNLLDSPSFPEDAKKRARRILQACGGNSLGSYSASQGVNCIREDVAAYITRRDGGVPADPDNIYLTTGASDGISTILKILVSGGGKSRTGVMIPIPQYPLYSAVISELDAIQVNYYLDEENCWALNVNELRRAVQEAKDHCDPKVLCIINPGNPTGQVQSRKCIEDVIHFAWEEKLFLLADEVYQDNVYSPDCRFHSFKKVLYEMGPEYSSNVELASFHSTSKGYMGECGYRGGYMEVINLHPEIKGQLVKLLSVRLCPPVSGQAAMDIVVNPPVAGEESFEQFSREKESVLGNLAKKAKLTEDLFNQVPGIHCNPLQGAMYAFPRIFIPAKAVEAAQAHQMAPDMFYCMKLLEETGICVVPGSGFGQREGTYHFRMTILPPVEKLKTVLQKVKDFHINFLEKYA

SMILES | Potency | activity change, negative = inhibition
c1ccc2c(c1)CNC1(CCN(Cc3cccc4ccccc34)CC1)CO2 | inactive | 
CCCNC(=O)N1CCn2nnc(CCC(=O)N3CCOCC3)c2C1 | inactive | 
CCC(C)Oc1ccccc1CN1CCC(CO)(CN2CCCC2)CC1 (configuration not stated) | inactive | 
C=CCN(C)C(=O)C[C@@H]1c2nc(NC(=O)c3ccc(C(C)(C)C)cc3)sc2C[C@@H]2[C@](C)(CO)[C@H](O)CC[C@]21C | inactive | 
O=C(C1CC=CCC1)N1CC(c2noc(C3CCCN3CC3CC3)n2)C1 (configuration not stated) | inactive | 
COc1ccc(C(=O)N2C[C@@H](F)[C@@H](OCc3nc4ccc(C(F)(F)F)cc4[nH]3)C2)cc1 | inactive | 
CC(=O)N1CC2(CCN(Cc3cccnc3)CC2)Cc2ccccc21 | inactive | 
O=C1NC(C(=O)NCc2ccccn2)Cn2cccc21 (configuration not stated) | inactive | 
CCC(C)(C)C(=O)N1CC(c2nnc(-c3ccncc3)o2)C2(CCOCC2)C1 (configuration not stated) | inactive | 
Cc1nc(-c2c3n(c(=O)n(Cc4ccc(F)c(F)c4)c2=O)CCCC3)no1 | inactive | 
O=C(Cc1ccc(F)cc1)N1CCC(C(=O)N2CCC(c3nc4ncccc4[nH]3)CC2)C1 (configuration not stated) | inactive | 
O=C1[C@H]2CN(Cc3ccc(Cl)c(F)c3)C[C@H]2C(=O)N1CCc1ccccc1 | inactive | 
Cc1ccc(C(=O)N2CC(n3c(C)cnc3-c3ccccc3)C2)cn1 | inactive | 
Cc1noc(C)c1[S+](=O)([O-])NC1CCN(Cc2ccc(-c3ccsc3)cc2)C1 (configuration not stated) | inactive | 
Cc1cccc(-c2cccc(CN3CCC(NC(=O)Cc4ccc(F)cc4)CC3)c2)c1 | inactive | 
CC(C)c1ccc(CN2CCC3(CC2)COCCN3C(=O)c2ccc3[nH]ncc3c2)cc1 | inactive | 
O=C(c1cncc(Br)c1)N1CCC(Cc2nc(C3CCOCC3)no2)CC1 | inactive | 
CCC1=C(C(=O)OC)C(c2ccccc2)N2C(CC(=O)N3CCCC3)=CSC2=N1 (configuration not stated) | inactive | 
Cc1cc(N)n(CC(=O)N[C@@H]2COCC[C@H]2Oc2ccc(C(N)=O)cc2)n1 | inactive | 
CC(=O)/C(C)=N/O | 20 µM (active) | 
COCCN1CC(CO)C2(CCN(Cc3cnn(C(C)C)c3)CC2)C1 (configuration not stated) | inactive | 
CCOC(=O)C(C)Oc1cccn2c(=O)c(-c3cc(C)n(-c4cccc(F)c4)n3)c(C)nc12 (configuration not stated) | inactive | 
Cc1ccc(Nc2ccnc(N3CCC(C(=O)Nc4ccccc4F)CC3)n2)cc1 | inactive | 
O=C1NC2(CCN(Cc3ccc(F)cc3)C2)OCc2ccccc21 (configuration not stated) | inactive | 
CN1C[C@@H](C(=O)Nc2ccccc2)[C@H](C2CCNCC2)C1 | inactive | 

SMILES | Potency | activity change, negative = inhibition
COc1cccc(CN(C)C2CCc3nn(C)c(=O)n3CC2)n1 (configuration not stated) | inactive | 
COC(=O)CNC(=O)C1CN(c2ccccc2)C(=O)N1 (configuration not stated) | inactive | 
O=C(NCCc1ccccc1)C1CN(C2CCCCC2)C(=O)N1 (configuration not stated) | inactive | 
CCOC(=O)C1CCN(C(=O)c2ccc3nnc(Cc4ccc(Cl)cc4)n3c2)CC1 | inactive | 
CC[C@H]1CN(C(=O)NC(C)C)CC[C@H]1CC(=O)Nc1ccccc1 | inactive | 
Cc1nn(C(=O)CCC(=O)N2CCC(CCOc3ccccc3)C2)c2ccccc12 (configuration not stated) | inactive | 
O=C(NCc1ccc(Cl)nc1)c1ccn2cncc2c1 | inactive | 
COCCC1(NS(C)(=O)=O)CCN(S(=O)(=O)c2ccc3c(c2)OCCO3)CC1 | inactive | 
O=C(NCCCc1ccccc1)c1n[nH]c2c1CN(C(=O)C1CC1)CC2 | inactive | 
O=C(NCc1ccc(Cl)nc1)c1c[nH]c2cccnc12 | inactive | 
O=C1COCC2(CN(c3ccc(C(F)(F)F)cn3)C2)CN1c1cccnc1 | inactive | 
CN1CCN(C(=O)c2ccc3oc(-c4ccncc4Cl)nc3c2)CC1 | inactive | 
CNC(=O)c1ccccc1Nc1nc(Nc2ccc(N3CCOCC3)cc2OC)ncc1Cl | 10.9 µM (active) and 7.08 µM (active) | 
CC(C)c1ccc(CNC(=O)CN2CCCc3nc(C4CC4)ncc3C2=O)cc1 | inactive | 
O=C(c1cnccn1)N1CCC(N2C(=O)C(OCC3CC3)C23CCOCC3)CC1 (configuration not stated) | inactive | 
Cc1ccccc1-c1cn(C)c(=O)n2cc(CNc3ccccc3)nc12 |  | 0.941% [at 88.5 µM] (inactive)
CC(C)(O)CCc1ccc(C(=O)N2CCOc3ccc(Cl)cc3C2)cc1 | inactive | 
COCCn1nc2n(c1=O)CCN(C(=O)c1ccco1)CC2 | inactive | 
O=C(Cn1nc2c(cc1=O)CCCC2)NCCn1ccc2ccc(Cl)cc21 | inactive | 
O=[S+]([O-])(c1cccs1)N1CCN(c2nccc(Nc3ccccc3F)n2)CC1 | inactive | 
O=C(N1CCC(Cc2nc(-c3ccccc3)n[nH]2)C1)C1(c2ccccc2)CC1 (configuration not stated) | inactive | 
COc1cccc(N2C(=O)NC(=NC3CCCCC3)C23CCN(CC2CCCCC2)CC3)c1 | inactive | 
CN1CCN(C(=O)c2ccc(-c3nnc4ccc(NC(=O)C5CCC5)cn34)cc2)CC1 | inactive | 
O=C(C1CCCN(Cc2cccc(-c3ccc(F)cc3F)c2)C1)N1CCCCC1 (configuration not stated) | inactive | 
N#Cc1ccc(CN2CCC3(Cc4ccccc4NC3=O)C2)cc1 (configuration not stated) | inactive | 

SMILES | Potency | activity change, negative = inhibition
CC(=O)Nc1ccc(C2(C(=O)NCc3ccc(Cl)cc3)CCC2)cc1 | inactive | 
Cc1nc(C)c(C)c(N2CCCC(c3nccn3Cc3ccccc3)C2)n1 (configuration not stated) | inactive | 
Cc1cc(C)c(C(=O)N2CCOC(Cc3ccc(F)cc3)C2)o1 (configuration not stated) | inactive | 
COc1cccc(-c2ccc(C(=O)N3CCC(NC(=O)Cc4ccc(F)cc4)CC3)cc2)c1 | inactive | 
CCC(=O)Nc1cc(-c2ccccn2)nn1-c1ccccc1 | inactive | 
COCc1cc(C[C@@H]2C[C@H](NC(=O)Nc3ccccc3)C2(C)C)no1 | inactive | 
COCCN1C(=O)N(CCc2ccccc2)C(=O)C12CCN(C/C=C/c1ccccc1)CC2 | inactive | 
COc1ccc(C(=O)N2C[C@@H](Oc3cccnc3)C[C@H]2C(=O)N2CCOCC2)cc1 | inactive | 
CN(C)C(=O)CCc1ccc2c(c1)CN(Cc1cn[nH]c1-c1ccc(F)cc1)CCO2 | inactive | 
COc1cccc(CN2C(=O)OC3(CCN(C(=O)C4CCC(OC)CC4)CC3)C2(C)c2cccnc2)c1 (configuration not stated) | inactive | 
CN(C)CCNC(=O)c1cccnc1OC1CCNCC1 | inactive | 
Cc1noc(C)c1-c1cc2c(cc(C)n2C)c(NCCCn2ccnc2)n1 | inactive | 
CN1CCC(N2CCC[C@H]2c2nc(-c3ccc(OC4CCCCC4)nc3)no2)CC1 | inactive | 
O=C(c1cc(Cl)ccc1F)N1CCN(c2cc(C(F)(F)F)ncn2)CC1 | inactive | 
Cc1nc(C)c(C(=O)N2CCc3nnc([C@@H]4C[C@@H](O)CN4C(C)C)n3CC2)s1 | inactive | 
CC[C@H]1CN(S(=O)(=O)c2ccc(OC)cc2)CC[C@H]1CC(=O)Nc1ccccc1 | inactive | 
COC1CN(c2ccc(C)cc2)C12CCN(C(=O)Cc1cccc(F)c1)CC2 (configuration not stated) | inactive | 
COCCN1C(=O)CCC2(C(=O)NCc3cn[nH]c3C)CCCC=C12 (configuration not stated) | inactive | 
COc1ccc(CN2CCN(c3nc4ccccc4o3)CC2CCO)cc1C (configuration not stated) |  | -2.15% [at 11.5 µM] (inactive)
Cc1cc(Nc2cc(N3CCN(C)CC3)nc(Sc3ccc(NC(=O)C4CC4)cc3)n2)n[nH]1 | inactive and 27.3 µM (active) | 
O=C1NC2(Cc3ccccc31)CN(Cc1ccc(F)cc1)C2 | inactive | 
O=C(CCn1cnnn1)N1CCC(N2C(=O)C3(CCCC3)C2c2ccccc2)CC1 (configuration not stated) | inactive | 
COc1cc2c(cc1CN1C[C@H]3CC[C@@H]1CN(C(=O)c1cnccn1)C3)CCC2 | inactive | 
Cc1ccc2c(C)c(C(=O)N3CCCC3c3nc(C(C)C)no3)oc2c1C (configuration not stated) | inactive | 
NC1(C(=O)NCCC2CCCN(Cc3ccc4occc4c3)C2)CC1 (configuration not stated) | inactive | 

SMILES | Potency | activity change, negative = inhibition
Cc1noc(C)c1CCCNC(=O)c1ccc(N(C)C2CCOC2)nc1 (configuration not stated) | inactive | 
O=C(CCc1nnn2c1CN(C(=O)NCc1ccc(F)cc1)CC2)N1CCOCC1 | inactive | 
CN(C)C(=O)c1ccc2oc(-c3ccnc(Cl)c3)nc2c1 | inactive | 
Cc1cc2nc3n(c(=O)c2n1CC(=O)Nc1ccc2c(c1)OCO2)CCCCC3 | inactive | 
CC(=O)N1C[C@@H]2CCCN3CCC[C@@H]([C@H]23)[C@H]1CCCC(=O)N1CCN(C2CCN(C)CC2)CC1 | inactive | 
O=C(NCC1CCCO1)c1csc(N2CCN(c3ccccc3F)CC2)n1 (configuration not stated) | inactive | 
O=C(NCCn1ccc2ccc(Cl)cc21)C1CC(=O)N(c2n[nH]c3ccccc23)C1 (configuration not stated) | inactive | 
O=C1C[C@H]2CC[C@@H](CN1)N2C(=O)c1csc2nc(-c3ccccc3Cl)cn12 | inactive | 
CN(CC1CCOCC1)C(=O)Nc1ccc(Cl)cc1 | inactive | 
CN(Cc1ccsc1)Cc1nc(C(c2ccccc2)c2ccccc2)no1 | inactive | 
Cc1ccc(CN2CCC3(CC2)CN(C2CCC2)CC3CO)o1 (configuration not stated) | inactive | 
COC(=O)[C@@H]1CN(C(=O)c2cccnc2)CCN1C(C)=O | inactive | 
COc1ccc(-n2nc(C)c([C@H]3C=C[C@@H](OC(=O)Nc4cccc(F)c4)C3)c2C)cc1 | inactive | 
Cc1cc2ncc(C(=O)NCC3CC3)cn2n1 | inactive | 
O=C(CC1CCN(C(=O)c2ccco2)C1)N1CCOCC1 (configuration not stated) | inactive | 
COC(=O)[C@@H]1Cc2ncn(Cc3ccc(Cl)cc3)c2CN1Cc1ccc(N(C)C)cc1 | inactive | 
Cc1ccc(C(=O)Nc2ccc(C(O)[C@H]3COCC(=O)N3Cc3ccccc3F)cc2)cc1 (some centres not stated) | inactive | 
Cc1noc(C)c1S(=O)(=O)N1CCC(c2noc(-c3ccncc3)n2)C1 (configuration not stated) | inactive | 
COCCN1C[C@H]2CN(C(=O)c3ccc(C(F)(F)F)cc3)CCN2C1=O | inactive | 
COc1ccc(-c2nnc(C[C@@H]3C[C@@H](C(C)C)[C@H](CN4CCC(C(N)=O)CC4)C=C3C)o2)cc1 | inactive | 
Cn1cc(CN2CCCN(C(=O)c3ccco3)CC2)c(-c2ccc(C3CCCCC3)cc2)n1 | inactive | 
COc1ccc(NC(=O)N2CCC(O)(c3csc(CN4CCc5ccccc5C4)n3)CC2)cc1 | inactive | 
